Measurements as given in the supplement of paper PMC3334620.
Over roughly 33,000 sequences, “E-score (-0.5 to 0.5)” has its median near -0.04; the highest 2% begin near 0.36. What follows is part of a selection rich in the highest values, with near analogues and random picks from the rest.

biological target: T1, Hmlalpha2 (UniProt P0CY09); experiment: PBM E-score (8-mer binding enrichment) (E-score (-0.5 to 0.5)); higher = stronger / more preferred TF binding; settings: protein concentration: 200 nM; construct: GST-full length
T1 sequence: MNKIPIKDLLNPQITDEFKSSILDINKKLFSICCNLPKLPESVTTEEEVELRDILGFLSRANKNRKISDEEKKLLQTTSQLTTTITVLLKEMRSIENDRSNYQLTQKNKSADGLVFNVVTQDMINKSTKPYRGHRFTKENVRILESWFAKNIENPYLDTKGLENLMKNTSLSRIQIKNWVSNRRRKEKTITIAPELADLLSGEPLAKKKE
Procedure: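 Universal 'all 10-mer' protein binding microarrays (Agilent AMADID 015681) probed with GST-tagged S. cerevisiae TFs (full-length or DBD) made by in vitro transcription/translation (PURExpress), about 100-200 nM. Bound TF was detected with fluorescent anti-GST. Each ungapped 8-mer (which stands for itself and its reverse complement) is scored by the PBM enrichment score (E-score), a modified Wilcoxon-Mann-Whitney statistic from -0.5 to +0.5, computed with the Universal PBM Analysis Suite. Scale: above 0.35 generally sequence-specific binding.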

Sequence	PBM E-score
GGTCTATA	0.121
AGTGCAAT	0.00712
GAGTAGAA	0.147
AGGAAGAT	-0.192
GGATGTAC	0.225
GACCTTGC	-0.356
CATTAACA	0.409
CGCGCACA	0.133
GCATGTAA	0.485
TGCTCTAA	-0.134
TAGACGCA	0.0971
GAGTAGAC	-0.0398
CTGCCAGC	-0.238
AAATTTAG	0.0397
CCGTGTCC	0.0408
CGGTCCCC	-0.347
CTTTTCAC	0.0898
AAGTATCT	0.0958
CAGTGTAG	0.243
AGATACAG	-0.0238
CCTGTACG	0.0613
ATGTATAG	0.362
GTCTACAC	0.364
ACACATAA	0.364
CTTTACGC	0.42

Sequence	PBM E-score
AGATGTTA	0.201
CAAACACG	0.314
GCCTAGAA	-0.187
GTTAAACA	0.375
CAAAGGTC	-0.233
ACTACACG	0.454
TCTTACAA	0.229
CTGTAACA	0.223
GACATAGA	0.145
ATTGTGTA	0.42
CTCTACAG	0.0676
CAAGTACA	0.266
GGCCTACC	-0.247
GCGTAATA	0.373
CCGTGTCG	0.233
ATCTACTC	0.00965
CTGTAATA	0.286
ATCGCGGA	-0.302
AGAGGTGA	-0.0117
AGACTCAT	-0.0539
GAGCGCCA	-0.25
TCACGACA	0.116
AGGGCCAG	-0.22
CGGGCATC	-0.287
ATAAACAG	0.0861

Sequence	PBM E-score
AGATGTAC	0.121
ATCATGTC	0.351
GTCAAGAC	-0.135
CTTTACCA	0.0599
GGTGGACA	-0.0373
GACTCTGA	-0.12
ATGTCTTG	0.0125
CCTCCCCA	-0.233
GTTATGTA	0.419
AGTGTCAA	0.134
CCCTTGCC	-0.285
ACACAGCG	0.424
ACACGAAG	0.358
ACGGTGTA	0.205
ATTACGCA	0.435
TCTGTTAA	0.331
AATCTACA	0.438
ATTACGTG	0.452
AAACGCGT	0.312
TAACCGCA	0.0481
AACAGCTA	0.115
GAAGCTCC	-0.218
GGACTAGA	-0.227
GATATACA	0.339
CGTTACAA	0.318

Sequence	PBM E-score
ATGGTCGA	-0.0159
CAAGATAG	-0.0379
AAAAACAT	0.297
ACGTAACA	0.385
CTATACAG	0.0549
AAGGTCCG	-0.108
AAACCGAG	-0.204
CACGTGTC	0.25
AATATGTC	0.167
ATTCTGCA	-0.0444
CAACATGA	0.449
TCACAACA	0.324
GCATGTCC	-0.0024
TATAAACA	0.358
TCACAGCA	0.0289
ATACACGA	0.432
AGGAGATG	-0.157
AGTACACG	0.437
GTTTTTAA	0.279
AGTGTACA	0.301
GTCATCGA	-0.0402
GAGCTATA	-0.0673
ACCATCGT	-0.151
ATCATAAG	-0.00054
CCACGATA	-0.11

Sequence	PBM E-score
GAAAGTTC	-0.218
ATCCAGCA	-0.0498
CCTTTACG	0.223
CCACGATC	0.172
TCCTACCA	-0.318
GACATTTA	0.191
TCATGCAA	0.107
GCATGACA	0.188
TCTTGTAA	0.439
GCTTTGAC	0.074
GATGTATA	0.237
AAATACAG	0.172
AGAACGAC	-0.0288
AGGTGTAA	0.317
TACATAGA	0.427
AGACATGA	0.275
CTACACGA	0.451
AAGCGTGA	-0.0159
AATAACCT	0.104
ATCATGCA	-0.0495
ATGTACTG	0.351
AAGCGTCT	-0.232
GTAGCGGA	-0.0459
ATATGTTC	0.198
ACACGGAT	0.36

Sequence	PBM E-score
ATTACAAA	0.414
GACACGAA	0.2
ACCATGCA	0.106
AATAACAG	0.307
CGGTGTCA	-0.0723
GGTATACA	0.254
GTATCCTA	0.0388
TCGCGTAA	0.45
ACATGCAC	0.36
CATCTGAG	-0.137
GATCTAAC	0.0316
ATGCCTAC	-0.224
GAGGTTAC	0.0883
TATCGTCA	-0.00037
GACACGGA	0.224
TATTGTAA	0.318
ATGTTATC	0.401
GCTTCAAC	0.0375
AGAGCTCC	-0.252
ATCCACAT	0.158
ACCAGCAC	-0.0704
CAAGGTCA	-0.102
CCCGGTGA	-0.242
GAAACCAA	0.00698
TATCAACA	0.365

Sequence	PBM E-score
GTTGTAGA	0.325
ACGCGTAT	0.357
CTGTTAAC	0.304
AGAATACA	0.366
GGGTGTAC	-0.0223
AAACACAA	0.322
ACCTAGCC	-0.205
TGTTAAAA	0.43
GCCGTGCA	0.0721
CTCACATA	0.0587
ACTCCCAC	-0.352
GTGTACAA	0.439
AGCCCTGA	-0.0785
CCGCATAC	0.0261
GCTTGTTA	0.286
ATATAACC	-0.0903
TAGTACAA	0.244
ACTTAACA	0.388
CGTTAACG	0.211
CGTTTAAC	0.365
GACTACTC	-0.0288
ACAACACT	0.248
